Measurements: PubChem BioAssay AID1259415 (National Center for Advancing Translational Sciences (NCATS), 2018)
The whole screen tested about 410,000 compounds, of which about 18,000 (4.4%) were called active. Not shown: some 7% with an inconclusive outcome. Many of the other results were omitted from the sample, so actives are more common in it than they were. Unmarked numbers belong to inactive results. No stated cut-off is given here; in the data, active means activity change below about -60%; inconclusive means no clear call, values can overlap the other calls; inactive means above about -39%.

Experiment: qHTS Assay for inhibitors of the human cytomegalovirus (HCMV)
Conditions: HFF cells, HCMV-luciferase reporter, 72 h; at 57.5 µM; active compounds read low
Outline: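 HFF cells seeded 16 h at 37C, treated with compounds, infected with luciferase-reporter HCMV at MOI 1 PFU/cell; luciferase read at 72 h post infection, normalized to buffer-only and Salinomycin controls.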
On the % scale 0 is the no-effect control and ±100 the full control effect.

Compound	activity change, negative = inhibition
CCCCCCCCN1C(=O)[C@H](CC(=O)NCc2cccc3ccccc23)C[C@@]2(C(=O)OC)CCCCC=C12	11.4%
COc1ccc(-n2c(SCC(=O)Nc3sc4c(c3C#N)CCCC4)nnc2-c2ccc(O)cc2)cc1	-15.5%
O=C(Cn1nc(Cc2cccnc2)c2ccccc2c1=O)NCC1CCCO1 (stereo unspecified)	-1.61%
CCOc1ccc(N(CC)S(=O)(=O)N2CCCC(C(=O)NCc3ccc(SC)cc3)C2)cc1 (stereo unspecified)	-31%
Cc1nc2ccccc2cc1OCc1ccc(F)cc1	-82.9% (active)
CN1C(=O)CC[C@@H](S(=O)(=O)c2ccccc2)[C@@H]1c1ccccc1	9.42%
CCCN1CN=C(NS(=O)(=O)c2ccc(NC(C)=O)cc2)NC1	-18.1%
CCOC(=O)c1c(CN(C)C)n(-c2ccccc2)c2cc(Br)c(O)cc12	-35%
Cc1cc(C)c2oc(C(=O)Nc3c(C(=O)Nc4ccccc4)oc4ccccc34)cc(=O)c2c1	8.41%
COc1c(Cl)cc(C(=O)N(Cc2ccccc2F)C2CCS(=O)(=O)C2)cc1Cl (stereo unspecified)	-5.18%
Oc1ccccc1-c1nc(/C=C/c2ccc(F)cc2)no1	94.7%
Cc1ccc(CN2CCNC(=O)C2CC(=O)NCc2csc(C(C)C)n2)cc1 (stereo unspecified)	6.06%
Cc1ccsc1C(=O)C1CCCN(Cc2ccc(O)cc2)C1 (stereo unspecified)	66.6%
COc1ccc(Cl)cc1CSc1ncn[nH]1	-63.2% (active)
CCn1c(=O)c(=O)n(CC)c2cc(S(=O)(=O)N3CCc4ccccc43)ccc21	-35.5%
COC(C(=O)NCc1ccccc1C)c1ccccc1 (stereo unspecified)	-7.11%
CCn1nc(C)c(NC(=O)/C=C/c2ccc(OC)c(COc3ccc(Br)cc3)c2)c1C	-68% (active)
Fc1ccc2nc(-c3ccccc3)nc(SCc3nnc(-c4ccccc4)o3)c2c1	1.64%
CCCCc1c(-c2ccc(Br)cc2)ncn1CCc1ccccc1OC	-102% (active)
Cc1[nH]c2ccccc2c1C(=O)CN1CC(C)CC(C)C1 (stereo unspecified)	9.64%
O=c1onc(-c2cccs2)n1Cc1ccccc1	-71.3% (active)
CC1CN(C(=O)c2cc(COc3c(F)cccc3F)on2)CCN1C (stereo unspecified)	3.63%
COc1ccc(C)cc1NC(=O)C(=O)NCCc1sc(-c2cccc(C)c2)nc1C	-4.02%
Cc1cccc(OCCSc2nc3ccccc3n2CC(=O)N2CCCCC2)c1C	0.117%
CC(C)S(=O)(=O)c1oc(-c2ccc(F)cc2)nc1S(=O)(=O)c1ccc(F)cc1	-98.8% (active)
Cc1nnc(NCc2ccccc2)c2c1nnn2Cc1ccc(F)cc1	-5.95%
